This excerpt belongs to a sample that is enriched for the strongest signals.
How the values were obtained:
Experiment in all cases: glycan array binding signal (z-score within array); higher = stronger binding
Conditions in all cases: glycan notation: IUPAC condensed, linker removed
[1] = target: Gal(b1-4)GlcNAc(b1-3)Gal(b1-4)GlcNAc(b1-2)[Gal(b1-4)GlcNAc(b1-3)Gal(b1-4)GlcNAc(b1-6)]Man(a1-6)[Gal(b1-4)GlcNAc(b1-3)Gal(b1-4)GlcNAc(b1-2)Man(a1-3)]Man(b1-4)GlcNAc(b1-4)[Fuc(a1-6)]GlcNAc
Outline: (§1)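 Columns mapping to the same glycan were averaged after glycan names were converted to IUPAC-condensed notation. The data come from 3228 arrays in the Consortium for Functional Glycomics database, limited to those with an available protein sequence. Binding is reported as a within-array Z-score averaged across arrays of one protein sequence and across linkers.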

[2] = target: Gal(b1-4)GlcNAc(b1-3)Gal(b1-4)GlcNAc(b1-3)Gal(b1-4)GlcNAc(b1-3)Gal(b1-4)GlcNAc(b1-2)Man(a1-3)[Gal(b1-4)GlcNAc(b1-3)Gal(b1-4)GlcNAc(b1-3)Gal(b1-4)GlcNAc(b1-3)Gal(b1-4)GlcNAc(b1-2)Man(a1-6)]Man(b1-4)GlcNAc(b1-4)[Fuc(a1-6)]GlcNAc
Outline: as §1

[3] = target: Gal(b1-4)GlcNAc(b1-3)Gal(b1-4)GlcNAc(b1-3)Gal(b1-4)GlcNAc(b1-3)Gal(b1-4)GlcNAc(b1-3)Gal(b1-4)GlcNAc(b1-2)Man(a1-3)[Gal(b1-4)GlcNAc(b1-3)Gal(b1-4)GlcNAc(b1-3)Gal(b1-4)GlcNAc(b1-3)Gal(b1-4)GlcNAc(b1-3)Gal(b1-4)GlcNAc(b1-2)Man(a1-6)]Man(b1-4)GlcNAc(b1-4)GlcNAc
Outline: as §1

[4] = target: Gal(b1-4)GlcNAc(b1-3)Gal(b1-4)GlcNAc(b1-3)Gal(b1-4)GlcNAc(b1-3)Gal(b1-4)GlcNAc(b1-3)Gal(b1-4)GlcNAc(b1-3)Gal(b1-4)GlcNAc(b1-2)Man(a1-3)[Gal(b1-4)GlcNAc(b1-3)Gal(b1-4)GlcNAc(b1-3)Gal(b1-4)GlcNAc(b1-3)Gal(b1-4)GlcNAc(b1-3)Gal(b1-4)GlcNAc(b1-3)Gal(b1-4)GlcNAc(b1-2)Man(a1-6)]Man(b1-4)GlcNAc(b1-4)GlcNAc
Outline: as §1

Gal3S(b1-4)Glc6S = target: Gal3S(b1-4)Glc6S
Outline: as §1

Gal4S6S(b1-4)GlcNAc = target: Gal4S6S(b1-4)GlcNAc
Outline: as §1

Gal6S(b1-4)Glc6S = target: Gal6S(b1-4)Glc6S
Outline: as §1

Gal6S(b1-4)GlcNAc6S = target: Gal6S(b1-4)GlcNAc6S
Outline: as §1

[5] = target: GalNAc(b1-3)Gal(a1-6)Gal(b1-4)Glc
Outline: as §1

[6] = target: GalNAc(b1-4)GlcNAc(b1-2)Man
Outline: as §1

[7] = target: GalNAc(b1-4)GlcNAc(b1-2)Man(a1-3)[GalNAc(b1-4)GlcNAc(b1-2)Man(a1-6)]Man(b1-4)GlcNAc(b1-4)GlcNAc
Outline: as §1

[8] = target: GlcNAc(a1-4)Gal(b1-4)GlcNAc(b1-3)Gal(b1-4)Glc
Outline: as §1

[9] = target: GlcNAc(b1-3)Gal(b1-4)GlcNAc(b1-3)Gal(b1-4)GlcNAc(b1-3)Gal(b1-4)GlcNAc(b1-3)Gal(b1-4)GlcNAc(b1-2)Man(a1-3)[GlcNAc(b1-3)Gal(b1-4)GlcNAc(b1-3)Gal(b1-4)GlcNAc(b1-3)Gal(b1-4)GlcNAc(b1-3)Gal(b1-4)GlcNAc(b1-2)Man(a1-6)]Man(b1-4)GlcNAc(b1-4)[Fuc(a1-6)]GlcNAc
Outline: as §1

GlcNAc(b1-3)Man = target: GlcNAc(b1-3)Man
Outline: as §1

[10] = target: Man(a1-2)Man(a1-3)[Man(a1-2)Man(a1-6)]Man
Outline: as §1

[11] = target: Man(a1-2)Man(a1-6)[Man(a1-3)]Man(a1-6)[Man(a1-2)Man(a1-2)Man(a1-3)]Man(b1-4)GlcNAc(b1-4)GlcNAc
Outline: as §1

[12] = target: Neu5Ac(a2-3)Gal(b1-3)GlcNAc
Outline: as §1

[13] = target: Neu5Ac(a2-3)Gal(b1-4)GlcNAc(b1-2)Man(a1-3)[Neu5Ac(a2-3)Gal(b1-4)GlcNAc(b1-2)Man(a1-6)]Man(b1-4)GlcNAc(b1-4)[Fuc(a1-6)]GlcNAc
Outline: as §1

[14] = target: Neu5Ac(a2-3)Gal(b1-4)GlcNAc(b1-2)[Neu5Ac(a2-3)Gal(b1-4)GlcNAc(b1-6)]Man(a1-6)[Neu5Ac(a2-3)Gal(b1-4)GlcNAc(b1-2)Man(a1-3)][GlcNAc(b1-4)]Man(b1-4)GlcNAc(b1-4)GlcNAc
Outline: as §1

[15] = target: Neu5Ac(a2-3)Gal(b1-4)GlcNAc(b1-3)Gal(b1-4)GlcNAc
Outline: as §1

[16] = target: Neu5Ac(a2-3)Gal(b1-4)GlcNAc(b1-3)Gal(b1-4)GlcNAc(b1-2)Man(a1-3)[Neu5Ac(a2-3)Gal(b1-4)GlcNAc(b1-3)Gal(b1-4)GlcNAc(b1-2)Man(a1-6)]Man(b1-4)GlcNAc(b1-4)GlcNAc
Outline: as §1

[17] = target: Neu5Ac(a2-3)Gal(b1-4)GlcNAc(b1-3)Gal(b1-4)GlcNAc(b1-3)GalNAc
Outline: as §1

[18] = target: Neu5Ac(a2-3)Gal(b1-4)GlcNAc(b1-3)Gal(b1-4)GlcNAc(b1-3)[Neu5Ac(a2-3)Gal(b1-4)GlcNAc(b1-3)Gal(b1-4)GlcNAc(b1-6)]GalNAc
Outline: as §1

[19] = target: Neu5Ac(a2-3)Gal(b1-4)GlcNAc(b1-6)[Gal(b1-3)]GalNAc
Outline: as §1

[20] = target: Neu5Ac(a2-3)Gal(b1-4)[Fuc(a1-3)]GlcNAc(b1-3)Gal(b1-4)[Fuc(a1-3)]GlcNAc(b1-3)Gal(b1-4)[Fuc(a1-3)]GlcNAc
Outline: as §1

[21] = target: Neu5Ac(a2-3)Gal(b1-4)[Fuc(a1-3)]GlcNAc(b1-3)GalNAc
Outline: as §1

Neu5Ac(a2-3)GalNAc = target: Neu5Ac(a2-3)GalNAc
Outline: as §1

[22] = target: Neu5Ac(a2-3)[GalNAc(b1-4)]Gal(b1-4)Glc
Outline: as §1

[23] = target: Neu5Ac(a2-6)Gal(b1-4)GlcNAc(b1-3)GalNAc
Outline: as §1

[24] = target: Neu5Ac(a2-6)GalNAc(b1-4)GlcNAc
Outline: as §1

[25] = target: Neu5Ac(a2-6)GlcNAc(b1-4)GlcNAc
Outline: as §1

[26] = target: Neu5Ac(a2-8)Neu5Ac(a2-8)Neu5Ac
Outline: as §1

[27] = target: Neu5Ac(a2-8)Neu5Gc(a2-3)Gal(b1-4)GlcNAc
Outline: as §1

[28] = target: Neu5Gc(a2-3)Gal(b1-3)GlcNAc
Outline: as §1

B1: PX14379A-bvu-539-28-539 (Bacteroides vulgatus) (protein)
chain: EPYSEIIEEDYVPTEADEIALLATTYSQLRFVMDWYGLFDLQEESGDVIVTPTRPNGWDDGGTYKQMHKHTWDNQQGQPQSIWDYCYKGIANANKILKRADEGFFTEESKPKVVAEVKGVRALWYSILCDTHGNIPIQTSFSEEVPVQSTRKQVFDFIINELKEVMPNLPTEVNKSTYGRLTQWGAKCLMARMYLNAGVYTGTPMWNECLEQCNDIINSGLFSLETNYTDIFKTENSGCVETIFAIPYDEVYNEGDNNGPVFGAHMKFLSSNSRKVFNMQTTPWGGSAANPQFINSYDPDDMRLKYTWLQGDQYSPDGVLITTFPNKLPSIYKTDTDDGYRVGKYEIKVGAKSLLSNDFPYFRYTEVLLMKAECLLRLGQNETEAAHIVSQIRERAFRESAHPEKATVDAAWLKGDTHINYGTLDEKGQIDDAGNTEVVELGGLYDEWGWEFAAEARRRTDMIRFGTYQKKSWFNHTPTANDLNGNSILFPIHLDHLNTNPNLQQNPGYAGK
glycan array binding signal (z-score) [1]: 7.27
glycan array binding signal (z-score) [2]: 0.984
glycan array binding signal (z-score) [3]: 9.41
glycan array binding signal (z-score) [4]: 0.819
glycan array binding signal (z-score) (Gal3S(b1-4)Glc6S): -0.224
glycan array binding signal (z-score) (Gal4S6S(b1-4)GlcNAc): -0.533
glycan array binding signal (z-score) (Gal6S(b1-4)Glc6S): -0.28
glycan array binding signal (z-score) (Gal6S(b1-4)GlcNAc6S): -0.175
glycan array binding signal (z-score) [5]: 2.98
glycan array binding signal (z-score) [6]: -0.549
glycan array binding signal (z-score) [7]: -0.102
glycan array binding signal (z-score) [8]: -0.444
glycan array binding signal (z-score) [9]: 3.83
glycan array binding signal (z-score) (GlcNAc(b1-3)Man): -0.278
glycan array binding signal (z-score) [10]: -0.377
glycan array binding signal (z-score) [11]: -0.361
glycan array binding signal (z-score) [12]: -0.439
glycan array binding signal (z-score) [13]: -0.571
glycan array binding signal (z-score) [14]: -0.378
glycan array binding signal (z-score) [15]: -0.185
glycan array binding signal (z-score) [16]: 0.342
glycan array binding signal (z-score) [17]: -0.138
glycan array binding signal (z-score) [18]: -0.132
glycan array binding signal (z-score) [19]: -0.388
glycan array binding signal (z-score) [20]: -0.35
glycan array binding signal (z-score) [21]: 5.8
glycan array binding signal (z-score) (Neu5Ac(a2-3)GalNAc): -0.249
glycan array binding signal (z-score) [22]: -0.297
glycan array binding signal (z-score) [23]: -0.204
glycan array binding signal (z-score) [24]: -0.211
glycan array binding signal (z-score) [25]: -0.56
glycan array binding signal (z-score) [26]: -0.382
glycan array binding signal (z-score) [27]: 7.1
glycan array binding signal (z-score) [28]: -0.228
